Screening results from PubChem.
D2 PAM-1 – positive allosteric modulators of human D2 dopamine receptor; 360,000 tested, 0.23% active; P14416; DiscoveRx D2 beta-arrestin cells, luminescence, 90 min; 100% = 57 uM dopamine signal; potentiation, % (concentration not given with the values); in the data active = potentiation above about 50%; inconclusive = mostly about 30% to 49%
Target sequence (P14416 whole entry, looked up): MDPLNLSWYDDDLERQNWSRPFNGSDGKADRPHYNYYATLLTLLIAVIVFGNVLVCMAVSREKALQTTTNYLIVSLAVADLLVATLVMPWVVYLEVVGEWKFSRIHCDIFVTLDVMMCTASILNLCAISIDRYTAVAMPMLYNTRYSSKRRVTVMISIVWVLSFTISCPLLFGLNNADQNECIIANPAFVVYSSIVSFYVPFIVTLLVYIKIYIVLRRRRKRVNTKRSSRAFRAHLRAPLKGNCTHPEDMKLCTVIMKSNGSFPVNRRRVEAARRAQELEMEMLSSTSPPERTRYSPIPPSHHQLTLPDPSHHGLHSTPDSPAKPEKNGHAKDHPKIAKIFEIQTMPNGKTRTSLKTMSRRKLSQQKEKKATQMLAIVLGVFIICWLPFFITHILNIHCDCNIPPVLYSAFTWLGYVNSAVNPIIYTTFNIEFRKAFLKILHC
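PathHunter D2 cells, attached overnight at 37 deg C, received compound in DMSO plus dopamine at EC20 (50 nM final) for 90 min at 37 deg C. Beta-arrestin recruitment was read as luminescence after 1 h with detection reagent at ambient temperature.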
D2 ag-1 – D2 dopamine receptor (human) agonism. 340,000 tested, 0.53% active. HEK293 T-REx D2 cells, calcium flux agonist mode. P14416. activation, % at 2 µM;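 active = activation over 3 SD above normal in the single-dose calcium agonist read, cut at about 30% in these data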; also: 0% is about no effect
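Agonism is scored from calcium flux in a force-coupled, inducible HEK293 cell line expressing D2, read kinetically for 180 s after compound addition against dopamine controls.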
D2 PAM-2 – D2 dopamine receptor (human) potentiation; 340,000 tested, 0.34% active; potentiation, % at 10 µM; HEK293 T-REx D2, calcium flux, EC20 dopamine potentiation; P14416; AID 485347;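 active = potentiation over 3 SD above the plate norm, cut at about 30% in these data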; also: 0% is about no effect
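Potentiation of an EC20 dopamine calcium response measured kinetically over 180 s, after a preceding 180 s compound-only read flagging agonists. Cells: inducible Hek293 Trex D2 line, 4000/well, cultured overnight at 30 C before dye loading.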
D2 antagonist – D2 dopamine receptor (human) antagonism; 340,000 tested, 2% active; inhibition, % at 10 µM; AID 485344; P14416; HEK293 TREx D2 cells, calcium flux, dopamine EC80; in the data active = inhibition above about 30%; inactive = below that, where a call was filed; also: 0% is about no effect
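Tetracycline-induced HEK293 T-REx cells expressing D2 force-coupled to calcium signalling were dye-loaded, exposed to compound for 180 s, then challenged with an EC80 of dopamine; calcium flux was followed kinetically for a further 180 s.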
D2 ag-2 – activates the human D2 dopamine receptor | DiscoveRx PathHunter D2 beta-arrestin, luminescence, 90 min; 100% = 57 uM dopamine signal | activation, % (test concentration not listed) | 360,000 tested, 0.084% active | AID 624465; in the data active = activation above about 40%; inconclusive = between about 15% and that limit
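DiscoveRx PathHunter D2 beta-arrestin cells (2,100/well) attached overnight, then compound-stimulated 90 min at 37 C in HBSS/10 mM HEPES/0.1% Tween-20 buffer; beta-galactosidase complementation read by luminescence after 1 h at ambient temperature. Dopamine 57 uM final (EC100) as control.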
* = called active by the depositor; ? = inconclusive; . = no result shown. Most compounds without a hit are left out; they make up all but 2.4% or so of the library.

SMILES	D2 PAM-1	D2 ag-1	D2 PAM-2	D2 antagonist	D2 ag-2
COc1ccccc1CNC(=O)C1=C(C)C(=O)OC12CCC(C)CC2 (stereo not given)	-1.2	-0.2	-0.4	47.4*	-3.4
CCC(=O)c1ccccc1OCCCN1CCC(Cc2ccccc2)CC1	-11.3	-0.1	-34.4	97.5*	0.8
CC(=O)c1ccc(N2CCN(CC(O)COC(c3ccccc3)c3ccccc3)CC2)cc1 (stereo not given)	-12.2	-0.8	37.1*	-17.1	-0.9
CN(CCN1CCc2ccccc2C1)Cc1nc(Cc2ccccc2F)no1	-14.5	-1.5	-12.0	41.0*	0.8
O=c1cc(-c2ccc([N+](=O)[O-])cc2)nc2cc(-c3ccc(Cl)cc3)[nH]n12	.	-1.4	-13.7	35.5*	.
Cc1[nH]n2c(=O)c3c(nc2c1-c1ccc(F)cc1)CCCC3	-16.7	-0.9	-21.7	35.6*	-5.8
CC1(C2CC2)NC(=O)N(CC(=O)NCc2ccc(Cl)cc2Cl)C1=O (stereo not given)	-2.8	0.1	12.3	40.0*	-8.7
COc1ccc(CN2CCc3c(c(=O)n4ncc(C(=O)N5CCN(c6ccccc6OC)CC5)c4n3C)C2)cc1	.	0.8	0.0	.	.
CCCCC(=O)N(Cc1nc2sc(C)c(C)c2c(=O)[nH]1)C1CCCC1	-8.4	0.5	8.8	0.9	-4.4
CCn1c(=O)c2ccccc2n(CC(=O)NC2CCCCC2)c1=O	0.2	0.6	-1.0	41.7*	0.2
Cc1ccc2c(c1)N(CC(=O)N1CCCC1)C(=O)CO2	-2.2	0.6	-8.4	0.7	-3.0
CC(=O)Nc1ccc(-c2noc(-c3csc([C@@H]4C[C@H](O)[C@@H](CO)O4)n3)n2)cc1	-14.6	.	.	.	-3.7
O=S(=O)(/N=C(/Nc1cccc2ccccc12)c1ccccc1)c1ccc(F)cc1	-14.0	.	.	.	-4.7
CC(C)c1ccc(NC(=O)CSc2ncc3c(n2)-c2ccccc2N(C)S3(=O)=O)cc1	.	0.5	10.3	.	.
Cc1ccc(C(=O)NC(C)C(c2cccs2)N2CCCC2)s1 (stereo not given)	-18.6	0.4	32.7*	-4.0	6.6
Cn1c(C(=O)N2CCN(Cc3ccc4c(c3)OCO4)CC2)cc2sccc21	-18.8	-0.2	-22.0	99.7*	-1.6
COc1ccc(OCc2cc(C(=O)N3CCC(OC)CC3)no2)c2ccccc12	53.4*	-0.4	4.0	10.3	6.5
CC(=O)c1c(C)[nH]c(C(=O)COC(=O)C2CC2)c1C	1.4	-3.0	-1.5	32.4*	1.5
Cc1cc(=O)oc2c(C)c(OCC(=O)Nc3cccnc3)ccc12	-0.3	0.3	-3.2	35.8*	2.7
Cc1cc(C(=O)OCC(=O)Nc2cc(S(=O)(=O)N(C)C)ccc2C)c2ccccc2n1	-15.0	1.9	-24.2	36.9*	-1.6
O=C(OCc1nnc(-c2ccc([N+](=O)[O-])cc2)o1)C1CCN(C(=O)c2ccc(F)cc2)CC1	2.1	0.3	6.5	34.7*	10.8
CN(C)CCCN1c2ccccc2CCc2ccc(Cl)cc21	-23.3	2.0	-29.5	89.1*	0.9
O=C(NC1CCCC1)c1cc(-c2ccccc2Cl)on1	-15.8	-0.7	-13.5	49.8*	2.9
COc1cccc(N2CCN(Cc3ncc(-c4ccccc4)o3)CC2)c1	-17.0	-1.5	-27.7	48.1*	-0.9
CC1=C(C(=O)Nc2ccccc2)C(c2cccs2)n2nnnc2N1 (stereo not given)	-8.2	-0.6	2.3	35.8*	-1.6
SMILES	D2 PAM-1	D2 ag-1	D2 PAM-2	D2 antagonist	D2 ag-2
CC(=O)Nc1ccc(S(=O)(=O)Nc2c(C)n(C)n(-c3ccccc3)c2=O)cc1	-8.5	-0.7	2.5	-0.2	-2.1
CCOC(=O)C1(Cc2ccccc2C)CCCN(C(=O)c2ccccn2)C1 (stereo not given)	-0.1	1.1	-11.3	-2.2	-0.7
CCOc1cc(Cl)c(NC(=O)CC)cc1OCC	12.2	0.0	-20.9	70.7*	-0.9
CC(=O)c1cccc(NC(=O)c2ccc(-c3ccccc3[N+](=O)[O-])o2)c1	-21.1	0.4	-15.6	32.8*	0.0
O=C(COC(=O)CCCC1=NS(=O)(=O)c2ccccc2N1)Nc1ccccc1	-19.0	0.1	38.4*	3.1	-5.5
CC(C)(C)OC(=O)N1CCC(c2c(C(=O)NCCN3CCOCC3)cnn2-c2ccc(F)cc2)CC1	.	0.3	-9.5	.	.
O=C1C2CCCCN2C(=O)N1CCCN1CCN(c2ccc(F)cc2)CC1 (stereo not given)	-22.3	0.8	-9.8	-11.9	-1.2
O=[N+]([O-])c1cccc(C2Nc3cccc4cccc(c34)N2)c1	105.4*	0.2	-2.7	-6.5	?
O=C(c1cc2nc(-c3cccs3)cc(C(F)(F)Cl)n2n1)N1CCCc2ccccc21	-6.0	0.5	13.0	19.0	-4.6
CCc1ccc(OC(=O)c2cccnc2)cc1	-5.8	-1.8	2.1	32.1*	-6.1
O=C(CSc1ccc(S(=O)(=O)N2CCCCC2)cn1)Nc1ccccc1Br	1.3	-0.9	9.9	2.9	40.8*
C=CCn1c(SCC(=O)Nc2ccc(C(=O)OCC)cc2)nnc1-c1sc(N)nc1C	22.8	1.0	0.2	31.4*	-9.2
CN(CC(=O)Nc1cccc(C#N)c1)Cc1ccc(Cl)cc1	-30.8	-0.5	-11.4	68.3*	2.6
COc1ccc(C(CCN2CCN(c3ccccc3)CC2)c2c(O)cc(OC)cc2OC)cc1 (stereo not given)	-26.4	0.9	-29.3	79.6*	0.4
CCCNC(=O)c1onc(CSc2nc3ccccc3[nH]2)c1C(=O)NCCC	1.8	0.5	-8.9	-4.0	2.0
O=C1c2ccncc2C(=O)N1c1cccc(Cl)c1	-7.0	-0.1	-2.8	4.9	-0.8
Cc1ccc(-n2nc(C)c3c(C(=O)Nc4ccc(C)cc4Cl)cc(C)nc32)cc1	.	0.5	1.1	.	.
CC(CC(=O)NNC(=O)c1cccc(Cl)c1)c1ccccc1 (stereo not given)	-6.9	0.2	8.8	-25.3	-3.5
CCCCN(C/C=C/c1ccccc1OC)Cc1ccccc1	-33.8	2.4	-6.7	22.0	1.6
O=C(COc1ccccc1[N+](=O)[O-])N/N=C/c1ccc(O)cc1	71.7*	-0.1	12.6	3.7	13.0
O=[N+]([O-])c1ccc(C2Nc3cccc4cccc(c34)N2)cc1	80.1*	0.6	4.1	-19.1	?
COc1ccccc1C(C)NCC(=O)NCc1ccc(C)cc1 (stereo not given)	-16.0	0.4	-27.5	37.2*	0.7
CC(C)c1ccc2occ(CC(=O)Nc3cccc(C(F)(F)F)c3)c2c1	.	1.2	-14.8	.	.
N#Cc1ccccc1NC(=O)C(=O)NCCc1csc(-c2ccc(C(F)(F)F)cc2)n1	.	1.0	-5.8	.	.
COc1cc(N)c(Cl)cc1C(=O)N[C@@H]1CCN(CCCOc2ccc(F)cc2)C[C@@H]1OC	.	1.1	-23.9	76.6*	.
COc1cccc2c1Oc1ncccc1N(C(=O)Nc1ccc(F)c(Cl)c1)C2	.	-3.5	-11.3	.	.
Cc1cc(C)c(NC(=O)COC(=O)Cc2cccs2)c(C)c1	0.0	-1.6	17.2	4.3	-4.1
COc1cc(N)c(Cl)cc1C(=O)N[C@H]1CCN(CCCOc2ccc(F)cc2)C[C@H]1OC	-23.7	0.9	-13.0	-15.1	-3.9
